The values below come from PubChem BioAssay.

Each structure is given as a SMILES string. Active and inactive are the calls of the source.

Experiment [1] deals with Human papillomavirus type 1a protein E7 (residues 44-93). Nature of the experiment: small molecules binding HPV E7 44-93 – biochemical, small-molecule microarray, residues 44-93, 635 nm fluorescence, primary screen (AID 1108).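 Also: E7 fragment applied at 1 µg/mL in TBST for 1 h at 4 C; score combines spot fluorescence with its signal to noise ratio.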 To be noted: fluorescence 635 nm, higher = more signal.
A short description of experiment [2]: hepatitis C replication reporter changes, two-sided – Huh7 cells, luciferase reporter, HCV replication inhibitor project, primary screen (AID 1109).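 Also: huh7 hepatoma cells harbouring a luciferase neomycin HCV replicon reporter; luciferase luminescence as measure of HCV replicon replication; test concentration not given here.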 The settings on record: Huh7 HCV replicon luciferase reporter, 48 h; higher = more signal. (In a reporter assay the amount or activity of a reporter protein is the signal.)
The target of experiment [3] is Left-right determination factor 2 (Homo sapiens) (UniProt O00292). Nature of the experiment: small molecules binding LEFTY2 protein – biochemical, small-molecule microarray, 635 nm fluorescence scan, primary screen (AID 1110). The settings on record: higher = more signal.
Left-right determination factor 2 (Homo sapiens), sequence (O00292 whole entry, looked up): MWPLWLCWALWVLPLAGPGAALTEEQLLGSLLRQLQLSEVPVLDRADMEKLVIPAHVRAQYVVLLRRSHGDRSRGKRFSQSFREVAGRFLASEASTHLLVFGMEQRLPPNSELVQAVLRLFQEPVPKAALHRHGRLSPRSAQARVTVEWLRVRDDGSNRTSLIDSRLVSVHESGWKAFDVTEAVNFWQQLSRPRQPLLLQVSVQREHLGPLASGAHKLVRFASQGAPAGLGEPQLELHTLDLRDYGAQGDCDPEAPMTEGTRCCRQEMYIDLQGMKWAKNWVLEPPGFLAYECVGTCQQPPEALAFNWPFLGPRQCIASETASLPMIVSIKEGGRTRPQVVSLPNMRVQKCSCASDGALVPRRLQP
In experiment [4] the target is Calmodulin-1 (Homo sapiens) (UniProt P0DP23). Briefly: small molecules binding calmodulin-1 with EGTA – biochemical, small-molecule microarray, Cy5-labelled CALM1, profiling panel (AID 1111).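 Also: labelled calmodulin applied in Tris saline Tween buffer holding calcium plus EGTA and DTT.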 The settings on record: Cy5-CALM1 binding fluorescence, higher = more signal.
Experiment [5] has the same target. Briefly: small molecules binding Ca-loaded calmodulin-1 – biochemical, small-molecule microarray, Cy5-labelled CALM1, plus calcium, artefact control for SMM control-protein annotation, profiling panel (AID 1112).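 Also: score merges spot fluorescence with signal to noise from triplicate slides.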 To be noted: Cy5-CALM1 binding fluorescence, higher = more signal.
A short description of experiment [6]: probe aWnt5a binding to arrayed compounds – biochemical, biotinylated probe, 635/667 nm fluorescence, primary screen (AID 1113).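 Also: score merges 667 nm fluorescence intensity with signal-to-noise per printed feature.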 The settings on record: small-molecule microarray, higher = more signal.
The nature of experiment [7]: probe aShh binding to arrayed compounds – biochemical, biotinylated probe, 635/667 nm fluorescence, primary screen (AID 1114).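 Also: probe is biotin-labelled aShh protein from a stem cell growth factor screen; measures binding of labelled protein to compounds printed on the slide; score merges feature fluorescence at 667 nm with signal-to-noise.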 The settings on record: small-molecule microarray, higher = more signal.
Experiment [8] in a line: probe aNog binding to arrayed compounds – biochemical, biotinylated probe, 635/667 nm fluorescence, primary screen (AID 1115).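 Also: probe is biotinylated aNog protein used at 0.15 µg/mL for 1 h at 4 C; z-score combines 667 nm fluorescence of each spot with its signal to noise.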 The settings on record: small-molecule microarray, higher = more signal.
Experiment [9] concerns the target Torsin-1A-interacting protein 1 (Homo sapiens) (UniProt Q5JTV8). Nature of the experiment: compound microarray binding of lysate hLAP1 – cell lysate, small-molecule microarray, COS7 lysate, 635/667 nm fluorescence, primary screen (AID 1116). The settings on record: 635 nm fluorescence, higher = more signal.
Experiment [10] addresses Alpha-bungarotoxin (Bungarus multicinctus) (UniProt P60615). Nature of the experiment: compounds binding labelled alpha-BTX control protein – biochemical, small-molecule microarray, Alexa647 label, 635/667 nm fluorescence, artefact control for SMM control protein annotation, profiling panel (AID 1117). To be noted: alpha-BTX-A647 binding fluorescence, higher = more signal.

For experiment [11], the target named is Albumin (Bos taurus) (UniProt P02769). Nature of the experiment: compounds binding labelled BSA control protein – biochemical, small-molecule microarray, Alexa647 label, 635/667 nm fluorescence, artefact control for SMM control protein annotation, profiling panel (AID 1118).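 Also: score merges 667 nm emission intensity and signal-to-noise per printed compound spot.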 The settings on record: BSA-A647 binding, fluorescence 635 nm, higher = more signal.
Albumin (Bos taurus), sequence (P02769 whole entry, looked up): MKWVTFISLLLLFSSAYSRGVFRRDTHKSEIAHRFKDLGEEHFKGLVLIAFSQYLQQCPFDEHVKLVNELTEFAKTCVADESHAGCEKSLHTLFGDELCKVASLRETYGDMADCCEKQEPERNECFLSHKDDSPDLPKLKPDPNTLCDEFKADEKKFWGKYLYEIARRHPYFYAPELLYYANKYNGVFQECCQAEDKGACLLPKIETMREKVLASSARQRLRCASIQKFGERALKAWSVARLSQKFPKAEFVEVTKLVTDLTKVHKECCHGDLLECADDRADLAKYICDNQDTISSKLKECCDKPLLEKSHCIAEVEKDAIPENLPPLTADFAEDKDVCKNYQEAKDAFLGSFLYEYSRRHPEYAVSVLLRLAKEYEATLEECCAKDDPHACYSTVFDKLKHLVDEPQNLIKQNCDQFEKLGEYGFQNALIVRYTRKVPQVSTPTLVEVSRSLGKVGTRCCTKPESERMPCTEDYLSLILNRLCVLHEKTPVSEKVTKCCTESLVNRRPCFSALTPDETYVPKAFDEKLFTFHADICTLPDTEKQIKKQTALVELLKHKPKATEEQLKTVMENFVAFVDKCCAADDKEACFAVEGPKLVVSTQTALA

Experiment [12] is described as follows: probe aXIP binding to arrayed compounds – biochemical, NeuroSMM set, 635/667 nm fluorescence, primary screen (AID 1119).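 Also: probe is the protein aXip251-270 applied at 1 µg/mL to compound-printed slides; binding of probe to printed compounds measured as 667 nm fluorescence plus signal to noise.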 To be noted: small-molecule microarray, higher = more signal, called active from +8 up or from −8 down.
A short description of experiment [13]: probe aNOTCH3 binding on compound microarray – biochemical, small-molecule microarray, 635/667 nm fluorescence, primary screen (AID 1120).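 Also: probe is a biotin-tagged antibody raised against NOTCH3 rather than NOTCH3 protein; score merges spot fluorescence near 667 nm with spot signal to noise.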 To be noted: higher = more signal.
The nature of experiment [14]: probe aNOTCH2 binding on compound microarray – biochemical, small-molecule microarray, 635/667 nm fluorescence, primary screen (AID 1121).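 Also: score merges feature fluorescence read at 667 nm with its signal to noise.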 To be noted: higher = more signal.
Experiment [15] concerns the target Carbonic anhydrase 2 (Homo sapiens) (UniProt P00918). Briefly: compounds binding carbonic anhydrase 2 – biochemical, small-molecule microarray, Alexa647-labelled CAII, profiling panel (AID 1122). To be noted: CAII-A647 binding fluorescence, higher = more signal.
Experiment [16] in a line: COS7 lysate on small-molecule microarray, probe aHis, 635 nm (AID 1123).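 Also: z-score combines 667nm fluorescence intensity with signal-to-noise per printed compound spot.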 The settings on record: COS7 cell lysate, fluorescence, higher = more signal.
The nature of experiment [17]: probe aLAP1 signal on lysate-treated microarray – cell lysate, small-molecule microarray, COS7 lysate, primary screen (AID 1124).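 Also: lysate comes from COS7 cells expressing LAP1 and is applied at 0.3 µg/mL; score merges spot fluorescence near 667 nm with signal-to-noise over triplicate slides.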 To be noted: probe aLAP1, fluorescence, higher = more signal.
Experiment [18] relates to Sam68 (KHDRBS1). Nature of the experiment: compounds binding KHDRBS1 protein – biochemical, small-molecule microarray, 635 nm fluorescence, primary screen (AID 1125).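 Also: score merges 667 nm channel intensity with signal to noise over triplicate slides.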 The settings on record: higher = more signal.
In experiment [19] the test system is Chordin-like protein 2 (CHRDL2). Briefly: compounds binding chordin-like 2 – biochemical, small-molecule microarray, 635 nm fluorescence, primary screen (AID 1126).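 Also: printed compound slides probed with Chrdl2 protein at 4 µg/mL for 1 h at 4 C; score merges 667 nm emission intensity with signal to noise over three replicate slides.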 The settings on record: fluorescence 635 nm, higher = more signal.
Experiment [20] addresses Concanavalin-A (Canavalia ensiformis) (UniProt P02866). Briefly: compounds binding concanavalin A lectin – biochemical, small-molecule microarray, Alexa647 label, 635 nm, artefact control for SMM control protein annotation, primary screen (AID 1127).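 Also: z combines 667 nm emission intensity with signal-to-noise across three replicate slides.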 To be noted: ConA-A647 binding fluorescence, higher = more signal.

Concanavalin-A (Canavalia ensiformis), sequence (P02866 whole entry, looked up): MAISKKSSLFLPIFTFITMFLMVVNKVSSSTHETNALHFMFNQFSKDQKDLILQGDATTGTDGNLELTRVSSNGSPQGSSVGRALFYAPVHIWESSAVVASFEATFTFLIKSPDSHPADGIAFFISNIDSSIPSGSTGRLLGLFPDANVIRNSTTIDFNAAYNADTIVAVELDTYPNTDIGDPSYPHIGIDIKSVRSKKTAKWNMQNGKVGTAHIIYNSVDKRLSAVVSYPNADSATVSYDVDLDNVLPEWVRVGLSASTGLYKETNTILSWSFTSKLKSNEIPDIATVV
Torsin-1A-interacting protein 1 (Homo sapiens), sequence (Q5JTV8 whole entry, looked up): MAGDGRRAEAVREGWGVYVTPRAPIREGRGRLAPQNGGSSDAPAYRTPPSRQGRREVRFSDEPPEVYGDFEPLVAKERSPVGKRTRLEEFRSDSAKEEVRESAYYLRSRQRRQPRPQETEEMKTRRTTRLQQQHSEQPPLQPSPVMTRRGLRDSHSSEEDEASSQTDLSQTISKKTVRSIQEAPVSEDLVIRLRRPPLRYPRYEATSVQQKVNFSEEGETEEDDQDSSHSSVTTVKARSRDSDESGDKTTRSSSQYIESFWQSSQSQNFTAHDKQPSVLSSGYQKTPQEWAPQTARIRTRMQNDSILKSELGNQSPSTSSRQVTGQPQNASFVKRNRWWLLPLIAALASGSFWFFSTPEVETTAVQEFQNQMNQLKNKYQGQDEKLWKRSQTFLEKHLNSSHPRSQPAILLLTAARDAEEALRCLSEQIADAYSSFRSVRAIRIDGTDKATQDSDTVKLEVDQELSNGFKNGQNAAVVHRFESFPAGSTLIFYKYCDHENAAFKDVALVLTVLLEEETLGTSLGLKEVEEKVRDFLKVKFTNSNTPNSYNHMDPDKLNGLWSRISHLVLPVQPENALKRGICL
Alpha-bungarotoxin (Bungarus multicinctus), sequence (P60615 whole entry, looked up): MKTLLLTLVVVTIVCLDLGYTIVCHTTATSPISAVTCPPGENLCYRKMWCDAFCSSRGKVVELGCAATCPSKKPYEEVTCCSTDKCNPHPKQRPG

In the case of `CCN1C(C)=C(C(=O)OC)[C@@H](c2ccccc2)N2C(=O)[C@](O)(C(=O)OC)[C@@H](c3ccccc3)C(C(=O)c3ccccc3)=C12`, the composite z-score in experiment [1] was 0.474; in [3], 0.499; in experiment [4], 0.0865; in experiment [5] it was 0.0844; in experiment [6], -0.0685; in experiment [7], 0.166. Besides, the composite z-score in experiment [8] was 0.158; in [9], 0.653; in [10] it was 0.232; in [11], 0.325; in [13], 0.541; in experiment [14], -0.112. The composite z-score in experiment [15] was found to be 0.401; in experiment [16], 0.915; in experiment [17], 0.629; in [18], 0.723; in experiment [19] it was 0.309; in experiment [20] it was 0.352. This compound gave a z-score in experiment [2] of -1.15. Further, the composite Z-score in [12] was 0.111 (inactive).

In the case of `COC(=O)[C@@]1(Cc2ccccc2N=[N+]=[N-])N=C(c2ccc(OCCCO)cc2)O[C@H]1c1ccccc1CN=[N+]=[N-]`, the composite z-score in [1] was 0.403; in experiment [3], -0.417; in [4], 0.559; in [5], 0.0128; in [6] it was -0.0758; in experiment [7], -0.136. The composite z-score is 1.01 in [8]; 0.889 in experiment [9]; 1.28 in experiment [10]; -0.487 in [11]; -0.0699 in [13]; 0.0341 in experiment [14]. For the same compound, the composite z-score in [15] is 0.571; in experiment [16], 2.1; in experiment [17], -0.113; in [18], 1.22; in [19], 0.0008; in [20], 0.456. The z-score in experiment [2] is -3.35. Moreover, in [12], the composite Z-score was 0.289 (inactive).

Take `C[C@]1(C(=O)NCc2ccccc2)c2ccccc2C(=O)N(Cc2cc(C(F)(F)F)cc(C(F)(F)F)c2)[C@H]1c1ccc(CO)cc1`: the composite z-score was 1.1 in experiment [1]; 0.159 in experiment [3]; 0.956 in experiment [4]; 0.844 in [5]; -0.0519 in experiment [6]; 1.39 in experiment [7]. The composite z-score in [8] was -0.0047; in experiment [9], 0.541; in experiment [10], 0.615; in experiment [11] it was 0.157; in experiment [13], 0.154; in experiment [14] it was 0.0827. Further, the composite z-score in [15] was 0.529; in experiment [16], 0.9; in [17], 0.158; in experiment [18] it was 1.3; in experiment [19], 0.242; in experiment [20] it was 0.677. In addition, the z-score in experiment [2] is -2.06. The composite Z-score in experiment [12] is -0.471 (inactive).

Turning to `CC[C@@H]1C=C(C(=O)O)[C@H](c2ccccc2)N1S(=O)(=O)c1ccc([N+](=O)[O-])cc1`, the composite z-score in [1] is 0.672; in [3], -0.52; in experiment [4], 0.354; in experiment [5] it was 0.202; in [6], -0.0512; in experiment [7] it was -0.138. Moreover, the composite z-score in [8] was -0.321; in experiment [9], 1.41; in experiment [10], 0.427; in experiment [11], 0.938; in experiment [13], 0.0793; in experiment [14] it was -0.0983. Also, the composite z-score is 0.514 in [15]; 2.43 in experiment [16]; 0.612 in experiment [17]; 1.04 in experiment [18]; -0.812 in [19]; 0.942 in experiment [20]. In addition, in experiment [2], the z-score is -0.661. Further, the composite Z-score in experiment [12] is 0.0692 (inactive).

Consider `CCOC(=O)C[C@H]1[C@H](OC(=O)c2ccccc2-c2ccccc2)[C@@H](NC(=O)c2ccc(-c3ccccc3)cc2)c2cc(OCCCO)ccc2N1C(=O)Cc1ccc(OC)cc1`, for which the composite z-score was 0.295 in experiment [1]; 0.462 in experiment [3]; -0.203 in experiment [4]; -0.499 in [5]; -0.111 in experiment [6]; -0.0626 in experiment [7]. Further, the composite z-score in experiment [8] was -0.31; in [9] it was -0.0098; in experiment [10] it was 0.322; in [11] it was 0.0867; in [13], 0.0193; in experiment [14], -0.0759. The composite z-score was -0.0176 in experiment [15]; 0.416 in [16]; -0.0563 in [17]; 0.406 in [18]; 0.335 in [19]; 0.398 in experiment [20]. Further, the z-score in experiment [2] was -2.04. Also, in [12], the composite Z-score was 0.0368 (inactive).
